# A selection: hits, their analogues and other compounds. The true share with any hit is near 6.1%.
# D1 PAM: Potentiators of Human D1 Dopamine Receptor: qHTS; HEK293 TREx D1 cells, calcium flux, dopamine EC20 potentiation; potentiation, % at 10 µM; D(1A) dopamine receptor (Homo sapiens), P21728; 0.036% of 360,000 active; in the data active = potentiation above about 30%; note: 0% is about no effect
# ERG-DNA inh: qHTS for Small Molecule Inhibitors of the ERG Ets/DNA interaction; fluorescence polarization, His-ERG Ets domain / labelled DNA; Potency, µM (top dose mostly 76.9 µM), for inactives: top-dose FP activity, negative = inhibition, most hits filed as inhibitors; AID 624246, 2012; 0.028% of 370,000 active; active = well fitted inhibition curve with a large enough effect in the polarisation, with a control signal flat; inconclusive = small, poorly fitted or top-dose-only effect, or effect the other way, or a change in a side signal; inactive = no such curve, though single readings can be large or run the other way; the % refers to the polarisation;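 note: polarization taken with two DNA probes labelled with fluorescein and Texas red; potency is the fitted concentration of half-maximal effect; % of control where 0% means no effect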
# Target sequence (P11308 whole entry, looked up, the tested form may be a part): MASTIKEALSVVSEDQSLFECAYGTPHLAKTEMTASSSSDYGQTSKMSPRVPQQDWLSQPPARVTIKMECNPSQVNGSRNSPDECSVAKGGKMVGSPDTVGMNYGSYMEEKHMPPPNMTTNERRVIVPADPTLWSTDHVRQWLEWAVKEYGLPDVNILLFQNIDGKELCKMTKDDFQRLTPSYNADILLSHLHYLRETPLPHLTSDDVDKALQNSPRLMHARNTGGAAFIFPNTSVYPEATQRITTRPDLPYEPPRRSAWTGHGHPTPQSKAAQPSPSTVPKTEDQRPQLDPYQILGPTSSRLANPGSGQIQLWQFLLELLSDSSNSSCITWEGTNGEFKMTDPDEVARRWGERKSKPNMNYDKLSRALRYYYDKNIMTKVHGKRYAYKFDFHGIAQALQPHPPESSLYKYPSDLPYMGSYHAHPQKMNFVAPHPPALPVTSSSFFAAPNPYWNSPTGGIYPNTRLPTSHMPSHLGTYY
#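 His-tagged ERG Ets domain (1 uM in the protein solution; 300mM KCl, 50mM Tris-HCl, 1mM EDTA, 1mM DTT, pH 7.5) received compound, then a probe mix of 5 nM fluorescein-DNA and 100nM Texas-615-DNA. Fluorescence polarization was read for both dyes.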
# DRD3 agonist: qHTS of D3 Dopamine Receptor Agonist: qHTS | D(3) dopamine receptor (Homo sapiens), P35462 | D3R DiscoveRx beta-arrestin cells, luminescence, 90 min | max activation, % | 0.58% of 410,000 active | AID 652048, 2013; in the data active = max activation above about 30%; note: 0% is about no effect
#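 Cells at 1500/well, incubated overnight, then treated with pinned compounds (dopamine as control) for 90 min at 37 degrees C. DiscoveRx reagent added for 30 - 60 minutes at room temperature; luminescence read.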
# D1 agonist: Allosteric Agonists of the Human D1 Dopamine Receptor: qHTS | D(1A) dopamine receptor (Homo sapiens), P21728 | HEK293 T-REx D1 cells, calcium flux, agonist mode | activation, % at 2 µM | 1% of 360,000 active | AID 504660, 2011; in the data active = activation above about 30%; note: 0% is about no effect
#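 Inducible HEK293 T-REx D1 cells, force-coupled to calcium signalling, were plated at 4000 cells/well with tetracycline and held overnight at 30 C. After no-wash calcium dye loading, compound-evoked calcium rise over 180 s flagged agonists.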
# DRD3 antagonist: qHTS of D3 Dopamine Receptor Antagonist: qHTS. max response, negative = inhibition, %. D3R cells, DiscoveRx beta-arrestin luminescence, antagonist mode; hits give low values. 2.5% of 360,000 active. D(3) dopamine receptor (Homo sapiens), P35462; in the data active = max response below about -50%; inconclusive = no clear call, values can overlap the other calls; note: % is set by controls: 0 for no effect and ±100 for the full control effect
#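 Cells expressing the human receptor were seeded at 1500 cells/well, incubated overnight at 37 degrees C in 5% CO2, then exposed to library compounds with dopamine controls for 90 minutes at 37 degrees C before luminescent detection.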
# D1 antagonist: Antagonist of Human D 1 Dopamine Receptor: qHTS | 3.2% of 360,000 active | HEK293 TREx D1 cells, calcium flux, dopamine EC80; hits give low values | activity change, negative = inhibition, % at 10 µM; in the data active = activity change below about -30%; note: % is set by controls: 0 for no effect and ±100 for the full control effect
#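 Inducible Hek293 Trex D1 cells (tetracycline, overnight, 30 C). Calcium dye 30–90 min RT. Antagonist mode: EC80 dopamine added after 180 s compound read.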
# * = called active by the depositor; ? = inconclusive; . = no result given; [ ] = dose if it differs, or a comment.
SMILES,D1 PAM,ERG-DNA inh,DRD3 agonist,D1 agonist,DRD3 antagonist,D1 antagonist
CCCCNc1oc(-c2cccs2)nc1S(=O)(=O)c1ccccc1,-6,0%,3,1,13,-9
COc1ccc(CCN2C(=O)C3C4CCC(C4=C(C)C)C3C2=O)cc1OC (stereo unspecified),-6,15%,5,3,1,-9
O=C(NCCN1CCN(C(=O)c2ccc(F)cc2)CC1)c1ccc(F)cc1,16,-1%,-10,4,-79*,-11
CCCCCCC#Cc1cncc(C(=O)NNC(=O)Nc2cc(Cl)cc(Cl)c2)c1,-3,-3%,24,1,25,-7
CCN1CCC(N(Cc2ccc(F)cc2)C(=O)Nc2cccc(C(F)(F)F)c2)CC1,0,8%,-19,100*,.,-25
Cn1ccnc1Sc1cc(NCCCO)c([N+](=O)[O-])c2nonc12,-1,10%,-20,1,-112*,11
COc1cc(NS(=O)(=O)c2cccc3nsnc23)cc(OC)c1,-4,-5%,3,3,-64*,-5
CCCN(CCC)CCNC(=O)C1c2ccccc2C(=O)N(CCOC)C1c1ccc(F)cc1 (stereo unspecified),-2,-2%,-2,1,0,6
Cc1ccc2[nH]c(=O)c(N3CCOCC3)c(-c3ccccc3)c2c1,-1,5%,33*,-1,30,20
Cc1cc2cc(CNC(=O)c3cccs3)ccc2n1C,-3,18µM*,-1,10,-11,3
COCC1CCN(C(=O)c2ccc3oc(CCCc4ccccc4)nc3c2)C1 (stereo unspecified),-2,-3%,5,2,13,-20
COc1ccc(C(CNC(=O)c2oc3ccccc3c2C)N2CCCC2)cc1 (stereo unspecified),.,0%[15.4 µM],-18,5,?,8
Cc1cc2cc(CNC(=O)C(C)Oc3ccccc3)ccc2n1C (stereo unspecified),3,?,-1,2,11,-3
CCOc1ccc(N2CC(C(=O)N3CCCC3)CC2=O)cc1 (stereo unspecified),-4,2%,-3,0,0,-83*
COc1cccc(C(=O)c2cn(CC(=O)Nc3cccc(C)c3C)c3nc(C)ccc3c2=O)c1,-4,14%,1,3,.,31
CCn1c(C(Cc2ccccc2)NC(=O)COC)nc2ccccc21 (stereo unspecified),-8,5%,-6,-3,26,-30*
O=C(COC(=O)/C=C/c1cc(Br)ccc1F)Nc1ccc2[nH]c(=O)[nH]c2c1,-5,-4%,88*,0,-10,-7
S=c1[nH]nc(CSc2nc3ccccc3s2)n1Cc1ccccc1,-3,-14%,-5,4,?,-2
COc1cccc(C2C(C(=O)c3sc(C)nc3C)=C(O)C(=O)N2CCN2CCOCC2)c1 (stereo unspecified),-3,-2%,1,10,-3,-1
O=[N+]([O-])c1ccc(/C=N/Nc2nc(N3CCCC3)nc(N3CCCC3)n2)o1,-1,-1%,-5,1,4,-13
COC(=O)[C@@]12C[C@@H](CC(=O)NCc3cccs3)C(=O)N(CCc3ccc(OC)c(OC)c3)C1=CCC(C)(C)C2,.,.,0,.,17,.
COc1ccc(S(=O)(=O)N(CC(=O)NCCSc2ccccc2)c2ccc(C)cc2)cc1,-2,3%,-6,32*,.,3
Cc1ccc(SCCNC(=S)Nc2ccc(C)cc2C)cc1,3,-14%,3,0,1,-21
CC1(C(=O)Nc2cccc3ccccc23)CC1(Br)Br (stereo unspecified),-12,0%,2,0,13,-31*
COc1ccc(CC(=O)OCC(=O)Nc2cc(S(=O)(=O)N3CCOCC3)ccc2N2CCCC2)cc1,-6,0%,-4,1,-8,0
